Measured values published in PubChem BioAssay (NCATS).
Values joined by “and” are separate entries in the source; they are usually repeats but may differ in a detail not shown here. Equal entries are not always repeated. Results filed as inconclusive are left out. A structure can be active in one record and inactive in another. Active and inactive are the calls of the source. Unless noted, the call rests on the fitted dose curve.

The compounds below were run against Cytochrome P450 1A2 (Homo sapiens) (UniProt P05177) (assay: p450-cyp1a2 (AID 410; further: potency means the concentration at half of the fitted maximal effect;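 on activity change, negative = inhibition: -100% = full effect of reference inhibitor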)). Conditions: recombinant CYP1A2, luciferin-ME demethylation, luminescence; series mostly up to 57 µM; activity change, negative = inhibition: at the top concentration.
Chain of Cytochrome P450 1A2 (Homo sapiens) (P05177 whole entry, looked up): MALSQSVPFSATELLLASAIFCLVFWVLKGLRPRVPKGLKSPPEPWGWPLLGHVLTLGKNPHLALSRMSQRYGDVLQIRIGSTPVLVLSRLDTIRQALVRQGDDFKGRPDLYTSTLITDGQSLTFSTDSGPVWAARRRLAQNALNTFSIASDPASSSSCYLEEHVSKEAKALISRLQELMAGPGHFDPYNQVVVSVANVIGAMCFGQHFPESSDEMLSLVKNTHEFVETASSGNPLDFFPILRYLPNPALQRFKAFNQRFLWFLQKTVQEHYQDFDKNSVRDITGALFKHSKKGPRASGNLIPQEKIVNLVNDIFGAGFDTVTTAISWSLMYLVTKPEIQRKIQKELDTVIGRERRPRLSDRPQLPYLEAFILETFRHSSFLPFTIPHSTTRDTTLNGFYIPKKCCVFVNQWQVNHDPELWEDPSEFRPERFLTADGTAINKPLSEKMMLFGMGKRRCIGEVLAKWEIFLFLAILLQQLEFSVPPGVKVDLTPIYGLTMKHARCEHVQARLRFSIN
Outline: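 Human CYP1A2 (20nM) demethylated Luciferin-ME at its Km (100uM) in 100mM KPO4. After 10 min compound preincubation, NADPH regeneration ran the reaction 60 min at room temperature. Luciferin was read by luminescence, normalized to 57 uM furafylline.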
For `CC(C)[C@@]1(NC(=O)[C@@H]2C[C@H]3c4cccc5[nH]cc(c45)C[C@@H]3N(C)C2)O[C@@]2(O)[C@H]3CCCN3C(=O)[C@H](Cc3ccccc3)N2C1=O`, the “activity change, negative = inhibition” value was -4.5% (inactive). With `C[C@@H](C(=O)OC1C[C@H]2CC[C@@H](C1)N2C)c1ccc(Br)cc1` (some centres undefined) the Potency was 39.8 µM (active). For `CC(=O)C1=C(O)[C@@H]2[C@@H]3c4c[nH]c5cccc(c45)C[C@@H]3C(C)(C)N2C1=O`, the Potency was 12.6 µM (active). `COc1ccc2[nH]cc(C3=CCNCC3)c2c1` was tested, and the Potency was 0.251 µM (active). For `Oc1ccc2c3c1O[C@H]1c4[nH]c5ccccc5c4C[C@]4(O)[C@H](C2)N(CC2CC2)CC[C@@]314`, the Potency was “inactive and 39.8 µM (active)”. With `CCN(CC)CCO[C@H]1CC[C@@]2(C)C(=CC[C@@H]3[C@H]2CC[C@]2(C)C(=O)CC[C@H]32)C1` the “activity change, negative = inhibition” value was -19.9% (inactive).

The compounds below were run against Glucocorticoid receptor (Homo sapiens) (UniProt P04150) (assay: GR-GFP Redistribution (AID 450;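 active means compounds whose dose series gives a full or clear partial fitted curve of increased nuclear translocation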; further: potency means the concentration at half of the fitted maximal effect)). Conditions: U2OS GR-GFP nuclear translocation, laser cytometry, 2 h.
Chain of Glucocorticoid receptor (Homo sapiens) (P04150 whole entry, looked up, the tested form may be a part): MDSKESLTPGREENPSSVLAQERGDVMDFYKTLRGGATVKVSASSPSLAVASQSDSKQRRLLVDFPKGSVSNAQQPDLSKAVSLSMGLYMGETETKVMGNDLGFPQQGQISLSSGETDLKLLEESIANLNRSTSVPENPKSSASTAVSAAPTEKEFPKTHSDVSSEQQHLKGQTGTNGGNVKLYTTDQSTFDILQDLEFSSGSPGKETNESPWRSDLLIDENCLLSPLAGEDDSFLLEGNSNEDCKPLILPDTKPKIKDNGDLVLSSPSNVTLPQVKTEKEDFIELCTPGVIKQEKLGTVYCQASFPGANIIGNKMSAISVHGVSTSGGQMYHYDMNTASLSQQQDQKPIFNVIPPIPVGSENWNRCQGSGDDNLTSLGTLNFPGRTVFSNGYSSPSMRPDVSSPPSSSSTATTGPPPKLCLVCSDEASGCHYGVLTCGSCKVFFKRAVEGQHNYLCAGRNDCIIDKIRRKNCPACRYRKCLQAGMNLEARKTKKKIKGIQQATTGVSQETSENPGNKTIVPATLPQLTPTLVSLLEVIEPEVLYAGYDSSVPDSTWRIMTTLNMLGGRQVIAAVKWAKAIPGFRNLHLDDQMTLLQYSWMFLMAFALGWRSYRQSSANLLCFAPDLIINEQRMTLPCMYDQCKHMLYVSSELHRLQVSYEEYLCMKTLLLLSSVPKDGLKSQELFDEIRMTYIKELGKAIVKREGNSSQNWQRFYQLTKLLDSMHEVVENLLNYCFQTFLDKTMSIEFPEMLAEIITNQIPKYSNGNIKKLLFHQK
`CC(C)[C@@]1(NC(=O)[C@@H]2C[C@H]3c4cccc5[nH]cc(c45)C[C@@H]3N(C)C2)O[C@@]2(O)[C@H]3CCCN3C(=O)[C@H](Cc3ccccc3)N2C1=O` was tested, and the Potency was > 46 µM (inactive). In the case of `COc1ccc2c(c1)[nH]c1c(C)nccc12`, the Potency is reported as > 20.6 µM (inactive). With `Cl.Cl.Cl.Cl.Cl.Cl.N.N.N.N.NNNNN.NNNNN.O.O.[Ru].[Ru].[Ru]` the Potency was > 46 µM (inactive). With `C[C@@H](C(=O)OC1C[C@H]2CC[C@@H](C1)N2C)c1ccc(Br)cc1` (some centres undefined) the Potency was > 46 µM (inactive). With `NC(N)=NCCCCCCCCCCN=C(N)N` the Potency was > 46 µM (inactive). For `CC(=O)C1=C(O)[C@@H]2[C@@H]3c4c[nH]c5cccc(c45)C[C@@H]3C(C)(C)N2C1=O`, the Potency was > 46 µM (inactive). For `COc1ccc2[nH]cc(C3=CCNCC3)c2c1`, the Potency was > 46 µM (inactive). `Oc1ccc2c3c1O[C@H]1c4[nH]c5ccccc5c4C[C@]4(O)[C@H](C2)N(CC2CC2)CC[C@@]314` was tested, and the Potency was > 46 µM (inactive). With `CN1CC[C@@]2(c3cccc(O)c3)Cc3nc4ccccc4cc3C[C@H]2C1` the Potency was > 46 µM (inactive).

The compounds below were run against Glucocorticoid receptor (Homo sapiens) (UniProt P04150) (assay: GR-EFC Redistribution (AID 451; further: potency means the concentration at half of the fitted maximal effect)). Conditions: CHO-K1 GR-EFC translocation, beta-gal luminescence, 2 h.
Outline: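 CHO-K1 cells expressing nuclear EA and GR-ED fragments of b-gal; compounds titrated up to 46 uM final, 2 h at 37 C. GR nuclear translocation read as complemented b-gal luminescence after 1 h RT detection.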
With `CC(C)[C@@]1(NC(=O)[C@@H]2C[C@H]3c4cccc5[nH]cc(c45)C[C@@H]3N(C)C2)O[C@@]2(O)[C@H]3CCCN3C(=O)[C@H](Cc3ccccc3)N2C1=O` the Potency was > 46 µM (inactive). For `COc1ccc2c(c1)[nH]c1c(C)nccc12`, the Potency was > 20.6 µM (inactive). For `Cl.Cl.Cl.Cl.Cl.Cl.N.N.N.N.NNNNN.NNNNN.O.O.[Ru].[Ru].[Ru]`, the Potency was > 46 µM (inactive). For `C[C@@H](C(=O)OC1C[C@H]2CC[C@@H](C1)N2C)c1ccc(Br)cc1` (some centres undefined), the Potency was > 46 µM (inactive). In the case of `NC(N)=NCCCCCCCCCCN=C(N)N`, the Potency is reported as > 46 µM (inactive). For `CC(=O)C1=C(O)[C@@H]2[C@@H]3c4c[nH]c5cccc(c45)C[C@@H]3C(C)(C)N2C1=O`, the Potency was > 46 µM (inactive). For `COc1ccc2[nH]cc(C3=CCNCC3)c2c1`, the Potency was > 46 µM (inactive). With `Oc1ccc2c3c1O[C@H]1c4[nH]c5ccccc5c4C[C@]4(O)[C@H](C2)N(CC2CC2)CC[C@@]314` the Potency was > 46 µM (inactive). For `CN1CC[C@@]2(c3cccc(O)c3)Cc3nc4ccccc4cc3C[C@H]2C1`, the Potency was > 46 µM (inactive).

The compounds below were run against Mitogen-activated protein kinase 10 (Mus musculus) (UniProt Q61831) (assay: JNK3 AlphaScreen Assay (AID 530; active means well fitted curve in either direction with a large enough effect, not every such curve was filed as active;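 further: kinase came from lysate of stimulated human HepG2 cells; signal reports phosphorylation of biotinylated GST-cJun 1-79 at Ser73 with 10 µM ATP; on the % scale 0 is the no-effect control and ±100 the full control effect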)). Conditions: JNK3 lysate, c-Jun phosphorylation; series mostly up to 57.1 µM; activity change, negative = inhibition: at the top concentration.
Outline: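 qHTS format: compounds tested as titrations against IL-1beta/TNF-alpha-activated HepG2 lysate JNK3 with biotin-GST-cJun substrate and 10 uM ATP at room temperature. Loss of anti-phospho-cJun AlphaScreen signal indicates inhibition.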
`CC(C)[C@@]1(NC(=O)[C@@H]2C[C@H]3c4cccc5[nH]cc(c45)C[C@@H]3N(C)C2)O[C@@]2(O)[C@H]3CCCN3C(=O)[C@H](Cc3ccccc3)N2C1=O` was tested, and the outcome was “inactive”. With `COc1ccc2c(c1)[nH]c1c(C)nccc12` the “activity change, negative = inhibition” value was -11.6% [at 25.6 µM] (inactive). `Cl.Cl.Cl.Cl.Cl.Cl.N.N.N.N.NNNNN.NNNNN.O.O.[Ru].[Ru].[Ru]` was tested, and the “activity change, negative = inhibition” value was -20.6% (inactive). For `C[C@@H](C(=O)OC1C[C@H]2CC[C@@H](C1)N2C)c1ccc(Br)cc1` (some centres undefined), the “activity change, negative = inhibition” value was -15.3% (inactive). In the case of `CN1C(=O)COc2c(C(=O)N[C@@H]3CN4CCC3CC4)cc(Cl)cc21`, the “activity change, negative = inhibition” value is reported as -9.26% (inactive). With `NC(N)=NCCCCCCCCCCN=C(N)N` the “activity change, negative = inhibition” value was -15.5% (inactive). With `C[C@H]1C[C@H](C)C(=O)[C@@H]([C@H](O)CC2CC(=O)NC(=O)C2)C1` the outcome was “inactive”. For `CC(=O)C1=C(O)[C@@H]2[C@@H]3c4c[nH]c5cccc(c45)C[C@@H]3C(C)(C)N2C1=O`, the “activity change, negative = inhibition” value was -5.9% (inactive). For `COc1ccc2[nH]cc(C3=CCNCC3)c2c1`, the “activity change, negative = inhibition” value was -13.5% (inactive). For `Oc1ccc2c3c1O[C@H]1c4[nH]c5ccccc5c4C[C@]4(O)[C@H](C2)N(CC2CC2)CC[C@@]314`, the outcome was “inactive”. For `CN1CC[C@@]2(c3cccc(O)c3)Cc3nc4ccccc4cc3C[C@H]2C1`, the “activity change, negative = inhibition” value was -4.45% (inactive). In the case of `CCN(CC)CCO[C@H]1CC[C@@]2(C)C(=CC[C@@H]3[C@H]2CC[C@]2(C)C(=O)CC[C@H]32)C1`, the “activity change, negative = inhibition” value is reported as 3.32% (inactive).

What follows are compounds tested against 3',5'-cyclic-AMP phosphodiesterase 4B (Homo sapiens) (UniProt Q07343) (assay: qHTS Assay for Inhibitors of PDE-IV (AID 607; active means well fitted activation curve with a large enough effect in the main read-out, with a control signal flat, not every such curve was filed as active; further: % of control where 0% means no effect)). Conditions: HEK293 ACTOne CNG channel cells, membrane potential fluorescence; series mostly up to 22.9 µM; activation (PDE inhibition): at the top concentration.
Chain of 3',5'-cyclic-AMP phosphodiesterase 4B (Homo sapiens) (Q07343 whole entry, looked up): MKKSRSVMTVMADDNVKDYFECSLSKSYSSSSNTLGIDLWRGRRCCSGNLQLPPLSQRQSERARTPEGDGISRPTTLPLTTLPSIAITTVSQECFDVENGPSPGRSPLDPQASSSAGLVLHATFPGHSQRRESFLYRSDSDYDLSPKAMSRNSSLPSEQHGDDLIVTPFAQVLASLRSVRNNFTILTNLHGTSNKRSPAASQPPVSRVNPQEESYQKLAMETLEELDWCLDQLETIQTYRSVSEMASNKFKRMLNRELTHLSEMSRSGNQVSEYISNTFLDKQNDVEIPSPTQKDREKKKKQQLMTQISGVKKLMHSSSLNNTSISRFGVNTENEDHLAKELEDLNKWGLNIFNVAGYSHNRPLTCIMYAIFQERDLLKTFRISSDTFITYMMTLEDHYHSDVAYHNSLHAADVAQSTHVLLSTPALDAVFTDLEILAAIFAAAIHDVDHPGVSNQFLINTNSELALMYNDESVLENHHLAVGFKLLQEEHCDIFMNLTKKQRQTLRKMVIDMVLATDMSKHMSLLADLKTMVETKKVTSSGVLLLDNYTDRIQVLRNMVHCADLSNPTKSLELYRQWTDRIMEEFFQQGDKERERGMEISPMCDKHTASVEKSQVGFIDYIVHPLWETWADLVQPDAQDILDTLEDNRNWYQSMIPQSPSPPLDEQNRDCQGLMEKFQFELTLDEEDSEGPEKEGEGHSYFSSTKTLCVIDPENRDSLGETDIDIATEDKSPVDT
Outline: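 ACTOne HEK293 cells carry a modified cAMP-gated CNG channel and express endogenous PDE4; plated 1000 cells/well, compounds up to 22.9 uM final. Membrane-potential dye fluorescence (ex 535/em 590) was read; parental cells received 10 uM forskolin + 100 uM RO 20-1724.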
`CC(C)[C@@]1(NC(=O)[C@@H]2C[C@H]3c4cccc5[nH]cc(c45)C[C@@H]3N(C)C2)O[C@@]2(O)[C@H]3CCCN3C(=O)[C@H](Cc3ccccc3)N2C1=O` was tested, and the “activation (PDE inhibition)” value was -18.8% (inactive). For `COc1ccc2c(c1)[nH]c1c(C)nccc12`, the “activation (PDE inhibition)” value was -12.6% (inactive). With `Cl.Cl.Cl.Cl.Cl.Cl.N.N.N.N.NNNNN.NNNNN.O.O.[Ru].[Ru].[Ru]` the “activation (PDE inhibition)” value was -0.0918% (inactive). For `CN1C(=O)COc2c(C(=O)N[C@@H]3CN4CCC3CC4)cc(Cl)cc21`, the “activation (PDE inhibition)” value was -31.9% (inactive). For `NC(N)=NCCCCCCCCCCN=C(N)N`, the “activation (PDE inhibition)” value was 12.6% (inactive). With `C[C@H]1C[C@H](C)C(=O)[C@@H]([C@H](O)CC2CC(=O)NC(=O)C2)C1` the “activation (PDE inhibition)” value was -22.1% (inactive). For `Oc1ccc2c3c1O[C@H]1c4[nH]c5ccccc5c4C[C@]4(O)[C@H](C2)N(CC2CC2)CC[C@@]314`, the “activation (PDE inhibition)” value was 8.24% (inactive). `CCN(CC)CCO[C@H]1CC[C@@]2(C)C(=CC[C@@H]3[C@H]2CC[C@]2(C)C(=O)CC[C@H]32)C1` was tested, and the “activation (PDE inhibition)” value was -14.2% (inactive).
